From PubChem BioAssay
Where “and” joins values, the source holds several entries; their conditions need not be identical. Equal entries are not always repeated. Calls of active or inactive are those of the source.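 How the source made its calls, unless noted: active means inhibition at or above 50% relative to wild type and mutant plate controls; inactive means inhibition below 50%.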

What was measured:
[1] = inhibitors of TNFa-induced NFkB p65 translocation, primary screen, imaging, HUVEC, MLSMR starter and 10KST1 sets (AID 438;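 active means inhibition above 20% together with a positive visual image hit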;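 further: compound added about 3h40 before a 20 min TNFalpha stimulation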;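 on inhibition: signal is the nuclear over cytoplasmic p65 intensity ratio per well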); settings: HUVEC TNFa-induced p65 nuclear translocation; cell count: measured here: nuclei count (cytotoxicity indicator), at 2.08 µM; inhibition: at 2 µM, stronger effect = higher value, 0% TNFa-plus-vehicle, 100% no-TNFa wells
[2] = inhibitors of mutant huntingtin aggregation, primary screen, imaging, exon1htt(103Q)mCFP cells, high-content imaging (AID 483;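 active means visual image review flags a hit and inhibition of aggregation exceeds 20%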;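 further: compound exposure lasted 3 days before fixation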;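 on nuclei count: percent of the per-plate median nuclei count of sample wells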); settings: exon1htt(103Q)mCFP cell line, aggregate imaging, at 2 µM; inhibition of aggregation: stronger effect = higher value; nuclei count: measured here: cell count, toxicity
[3] = inhibitors of E-selectin induction by TNFa, primary screen, imaging, HUVEC, immunofluorescence, MLSMR starter and 10KST1 sets (AID 487;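 active means visually confirmed hit in the image check and inhibition above 20%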;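 on inhibition: signal is fraction of cell area covered by stained E-selectin grains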;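 on nuclei count: 100% = median nuclei count of all wells on the same plate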); settings: HUVEC TNFalpha-induced E-selectin immunofluorescence imaging, at 2 µM; inhibition: stronger effect = higher value; nuclei count: measured here: cell number, toxicity
[4] = DUSP6 inhibitors restoring Erk phosphorylation by chemical complementation, primary imaging in DUSP6-transfected HeLa (AID 609;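 active means compounds giving at least 50% inhibition in the cell-based MKP-3 phosphatase rescue imaging test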;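 on inhibition: phospho-Erk level distribution per well compared with pooled transfected vehicle control wells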); settings: HeLa MKP-3 transfected, phospho-Erk imaging KS statistic, at 10 µM, cells stimulated with TPA for 15 min
[5] = target: Dual specificity protein phosphatase 6 (Homo sapiens) (UniProt Q16828); assay: as above; settings: HeLa MKP-3 transfected, phospho-Erk imaging KS statistic; at 10 µM; stronger effect = higher value; cells stimulated with TPA for 15 min
[6] = target: Voltage-gated potassium channel subunit beta-2 (Rattus norvegicus) (UniProt P62483); assay: KvBeta enzyme negative modulators, primary screen, biochemical, NADPH fluorescence (AID 622;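 active means fluorescence slope higher than the sample average by over 3 SD, cut at about -0.22 in these data, passing the limit was not always enough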;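 further: slope of raw intensity against log time taken from 70 to 1610 s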); settings: recombinant KvBeta, 4-cyanobenzaldehyde reduction, at 10 µM, stronger effect = higher value
[7] = target: Voltage-gated potassium channel subunit beta-2 (Rattus norvegicus) (UniProt P62483); assay: KvBeta positive modulators, primary screen, biochemical, NADPH fluorescence (AID 623;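 active means NADPH fluorescence slope more negative than the mean of all samples by about 3 SD, 99.7% confidence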;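 further: fluorescence intensity change per second fitted from 20 to 320 s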); settings: Recombinant KvBeta, NADPH fluorescence decrease slope, 10 min; at 10 µM; stronger effect = lower value
[8] = target: Alpha-2C adrenergic receptor (Homo sapiens) (UniProt P18825); assay: modulators of alpha2C/GIRK thallium flux, primary screen, cell-based, HEK293 alpha2C/GIRK1/2 (AID 624;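 active means fluorescence slope after compound addition differing from the mean of all screened samples at 99.7% confidence, in either direction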;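 further: slope of fluorescence ratio to pre-addition baseline per second over 15 to 24 s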); settings: thallium flux BTC fluorescence, at 10 µM, actives lie on both sides
[9] = inhibitors of larval lipid processing in zebrafish, primary screen, whole organism, PED6 fluorescence, gall bladder and intestine (AID 686;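 active means a full or partial loss of lipid-probe fluorescence in the fish gall bladder, intestine or both, judged by eye; inactive means no fluorescence loss, or compound toxic to the fish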;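 further: larvae 5 to 7 days old with five fish per well; signal comes from phospholipase A2 cleavage of quenched PED6 carried via bile; overnight exposure to compound and PED6 before scoring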); settings: Zebrafish larvae PED6 lipid processing, fluorescence scoring; screened at 20 µM (by protocol)
[10] = inhibitors of Chlamydomonas gravitaxis, primary screen, whole organism, Chlamydomonas reinhardtii, WT vs cilia-less mutant, absorbance, 96-well (AID 463189); settings: OD600 absorbance, 2 days, at 10 µM, stronger effect = higher value;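 further: 0% = wild type cc124 cells in DMSO and 100% = ciliumless bld1 mutant cells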
[11] = inhibitors of Sendai virus-induced IRF3 signaling, primary screen, TLR/RLR signaling modifier project, cell-based, Sendai virus stimulus, luciferase, 10K MLSCN set (AID 602276;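 active means inhibition at or above 50% at 10 µM; inactive means inhibition below 50%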;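 further: firefly luciferase from ISG56 promoter only with Renilla not read in this screen; 0% = Sendai virus plus DMSO and 100% = medium plus DMSO without virus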); settings: HEK293 RL24 IRF3 luciferase reporter, at 10 µM, stronger effect = higher value
[12] = inhibitors of poly I:C-induced TLR3 signaling, primary screen, cell-based, poly I:C stimulus, luciferase, 10K MLSCN set (AID 602277;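 active means inhibition of the reporter signal at or above 50%; inactive means inhibition below 50%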); settings: HEK293-TLR3 RL24 IRF3 luciferase reporter, at 10 µM, stronger effect = higher value
[13] = measured here: cell density z-score
[14] = measured here: nuclear c-Myc green intensity z-score
[15] = measured here: nuclear pErk red intensity z-score, stronger effect = higher value

Sequence of Dual specificity protein phosphatase 6 (Homo sapiens) (Q16828 whole entry, looked up): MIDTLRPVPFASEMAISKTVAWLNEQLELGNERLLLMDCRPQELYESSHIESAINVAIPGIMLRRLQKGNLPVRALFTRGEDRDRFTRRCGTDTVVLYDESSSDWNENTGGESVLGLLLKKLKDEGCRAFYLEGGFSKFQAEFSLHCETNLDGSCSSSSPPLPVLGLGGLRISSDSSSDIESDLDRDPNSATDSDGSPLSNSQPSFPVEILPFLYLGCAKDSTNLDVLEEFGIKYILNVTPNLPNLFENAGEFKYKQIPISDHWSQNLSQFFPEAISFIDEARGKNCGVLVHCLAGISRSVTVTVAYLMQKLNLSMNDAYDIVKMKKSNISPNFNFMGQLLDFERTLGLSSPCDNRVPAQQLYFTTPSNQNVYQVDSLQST
Sequence of Voltage-gated potassium channel subunit beta-2 (Rattus norvegicus) (P62483 whole entry, looked up): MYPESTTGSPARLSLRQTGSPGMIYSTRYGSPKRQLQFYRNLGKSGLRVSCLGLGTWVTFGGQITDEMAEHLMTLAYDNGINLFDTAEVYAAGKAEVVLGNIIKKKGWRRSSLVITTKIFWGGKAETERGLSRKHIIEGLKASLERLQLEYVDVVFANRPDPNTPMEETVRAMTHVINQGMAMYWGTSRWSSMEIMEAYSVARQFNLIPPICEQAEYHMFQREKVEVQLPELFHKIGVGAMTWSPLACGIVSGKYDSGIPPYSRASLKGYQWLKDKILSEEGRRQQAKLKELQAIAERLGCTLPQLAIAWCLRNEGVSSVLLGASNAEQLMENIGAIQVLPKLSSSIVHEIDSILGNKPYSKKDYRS
Sequence of Alpha-2C adrenergic receptor (Homo sapiens) (P18825 whole entry, looked up): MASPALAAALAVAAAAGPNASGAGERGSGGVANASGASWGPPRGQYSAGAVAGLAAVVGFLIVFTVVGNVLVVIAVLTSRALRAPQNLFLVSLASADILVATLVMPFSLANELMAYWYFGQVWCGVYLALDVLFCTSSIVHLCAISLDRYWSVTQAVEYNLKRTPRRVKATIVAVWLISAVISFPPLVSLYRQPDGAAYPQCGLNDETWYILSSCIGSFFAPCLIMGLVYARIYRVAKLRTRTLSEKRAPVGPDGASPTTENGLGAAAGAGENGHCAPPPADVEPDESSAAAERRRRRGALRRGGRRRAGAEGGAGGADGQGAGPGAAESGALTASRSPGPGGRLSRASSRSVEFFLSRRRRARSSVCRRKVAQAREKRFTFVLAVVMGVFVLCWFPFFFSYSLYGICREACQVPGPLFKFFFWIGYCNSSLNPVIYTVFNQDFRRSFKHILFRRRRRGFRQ

Row | SMILES | cell count [1] | inhibition [1] | inhibition of aggregation [2] | nuclei count [2] | inhibition [3] | nuclei count [3] | z-score [4, 13] | z-score [4, 14] | z-score [4, 15] | inhibition [5] | fluorescence slope [6] | NADPH fluorescence slope [7] | slope [8] | outcome [9] | inhibition [10] | inhibition [11] | inhibition [12]
1 | CN1CCN(CC(=O)N2c3ccccc3C(=O)Nc3cccnc32)CC1 | 529 | 5.4% (inactive) | -20% (inactive) | 110% | -81.3% (inactive) | 123% | 2.59 | -0.126 | -1.97 | 25.7% (inactive) | -0.476 (inactive) | -3.8e-05 (inactive) | 0.00501 (inactive) | inactive | 1.89% (inactive) and 39.4% (inactive) | 18.8% (inactive) | 34.2% (inactive)
2 | CNC[C@H](O)c1cccc(O)c1 | 561 | 0.6% (inactive) | 1.2% (inactive) | 89.3% | -73.1% (inactive) | 117% | 0.304 | 0.128 | -0.803 | 14.6% (inactive) | -0.468 (inactive) | -5e-05 (inactive) | 0.00773 (inactive) | inactive | -10.5% (inactive) and 0.836% (inactive) | 11.5% (inactive) | 41.6% (inactive)
3 | C=CCn1cnc2c(c1=O)c1nc3ccccc3nc1n2-c1ccc(C)cc1 | 548 | -5.7% (inactive) | -8.4% (inactive) | 100% | -70.3% (inactive) | 132% | -0.575 | -1.45 | 1.52 | -2.07% (inactive) | -0.354 (inactive) | -6.7e-05 (inactive) | 0.00438 (inactive) | inactive | 15.4% (inactive) | 15.3% (inactive) | 10% (inactive)
4 | Brc1c(NC2=NCCN2)ccc2nccnc12 | 621 | -4.8% (inactive) | -11.3% (inactive) | 104% | -58.7% (inactive) | 120% | -0.535 | 0.61 | 1.33 | 34.5% (inactive) | -0.534 (inactive) | 1.1e-06 (inactive) | 0.0151 (active) | inactive | 5.25% (inactive) and -5.37% (inactive) | 14% (inactive) | 28.8% (inactive)
5 | CCOC(=O)/C(C#N)=C1\Nc2ccccc2N=C1N(CC(C)C)CC(C)C | 586 | -7.3% (inactive) | -2.5% (inactive) | 105% | -92.9% (inactive) | 148% | -0.677 | -0.872 | -0.406 | 3.56% (inactive) | -0.524 (inactive) | -3.1e-05 (inactive) | 0.00419 (inactive) | inactive | 1.92% (inactive) | -5.84% (inactive) | -1.84% (inactive)
6 | Cc1cc(C)nc(NC2=NCC(=O)N2c2ccc(Cl)cc2)n1 | 641 | -3.3% (inactive) | -9.6% (inactive) | 111% | -78.7% (inactive) | 107% | 0.855 | 0.968 | -1.07 | 13.9% (inactive) | -0.492 (inactive) | -1.6e-05 (inactive) | 0.00625 (inactive) | inactive | -3.81% (inactive) | 15.2% (inactive) | 17.2% (inactive)
7 | Cn1c2c(c(=O)n(C)c1=O)C(NC(=O)C(C)(C)C)(C(F)(F)F)C(=O)N2 (configuration not stated) | 538 | -3.9% (inactive) | 0.9% (inactive) | 103% | -105% (inactive) | 131% | -0.683 | -0.488 | -0.945 | 5.26% (inactive) | -0.51 (inactive) | -6.1e-05 (inactive) | 0.00635 (inactive) | inactive | 17.2% (inactive) | 14.7% (inactive) | 16.6% (inactive)
8 | CC(C)(C)OC(=O)N1CC=C2C(C#N)=C(N)C(C#N)(C#N)[C@H](c3cccnc3)[C@H]2C1 | 461 | -13.5% (inactive) | 45.1% (active) | 70.7% | 28.8% (inactive) | 112% | -1.09 | -0.413 | 0.348 | -0.624% (inactive) | -0.387 (inactive) | -4.5e-05 (inactive) | 0.00436 (inactive) | inactive | 2.34% (inactive) | 11.2% (inactive) | 10.3% (inactive)
9 | CCC(=O)c1ccc(O)cc1 | 663 | 0.5% (inactive) | -14% (inactive) | 101% | -19.7% (inactive) | 118% | -0.298 | -0.183 | 0.759 | 19% (inactive) | -0.496 (inactive) | 8.5e-06 (inactive) | 0.00491 (inactive) | inactive | -6.67% (inactive) | 13.6% (inactive) | 5.36% (inactive)
10 | Cc1nn(C)cc1C1C2=C(CC(C)(C)CC2=O)OC2=C1C(=O)CC(C)(C)C2 | 616 | -2.2% (inactive) | 2.2% (inactive) | 108% | -77.9% (inactive) | 140% | 0.812 | 0.307 | -0.678 | 2.46% (inactive) | -0.337 (inactive) | -6.9e-06 (inactive) | 0.00477 (inactive) | inactive | 1.65% (inactive) | 10.6% (inactive) | 18% (inactive)
11 | Cc1cc(N2CCN(C3CCCC3)CC2)n2c(nc3ccccc32)c1C#N | 582 | -4.5% (inactive) | 36.4% (active) | 57.7% | 6.5% (inactive) | 110% | 1.58 | 0.862 | -0.0668 | 17.8% (inactive) | -0.33 (inactive) | -3.1e-05 (inactive) | 0.00579 (inactive) | inactive | -3.52% (inactive) | 24.6% (inactive) | 39% (inactive)
